In PubChem BioAssay AID1159580 (chemical genetic matrix, 2015):
Among all 5,500 compounds or so, about 2,000 (36%) were called active. Not shown: some 18% with an inconclusive outcome. Cut-off read from the data, not from the text of the source: active = normalized growth mostly below about 0.91 (no sharp cut-off); inconclusive = no clear call, values can overlap the other calls; inactive = mostly above about 0.92. This is one part of the list.

Test: chemical genetic growth profiling, strain panel (AID 1159580);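 note: tested at 20 µM; growth read once vehicle control cultures reached saturation at 30 °C; 1 = growth at the plate median or of vehicle wells; lower values mean less growth of the strain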
Details: growth OD

Measured: normalized growth

CC(C)CC1C(=O)N2CCC[C@H]2C2(O)O[C@](NC(=O)C3C=C4c5cccc6[nH]c(Br)c(c56)C[C@H]4N(C)C3)(C(C)C)C(=O)N12 (stereo partly specified)
inactive: S. cerevisiae deletion strains, locus YKL009W, strain mrt4, active compounds read low 0.983 | S. cerevisiae deletion strains, locus YKL068W, active compounds read low 0.97 | S. cerevisiae deletion strains, locus YKL085W, strain MDH1 (second series), active compounds read low 0.963 | S. cerevisiae deletion strains, locus YKL085W, strain MDH1, active compounds read low 0.963 | S. cerevisiae deletion strains, locus YKL160W, strain elf1, active compounds read low 0.993 | S. cerevisiae deletion strains, locus YKL190W, strain CNB1, active compounds read low 0.979 | S. cerevisiae deletion strains, locus YKR001C, strain vps1, active compounds read low 0.989 | S. cerevisiae deletion strains, locus YKR026C, strain gcn3, active compounds read low 0.998 | S. cerevisiae deletion strains, locus YKR091W, strain srl3, active compounds read low 0.979 | S. cerevisiae deletion strains, locus YLL001W, strain dnm1, active compounds read low 0.988 | S. cerevisiae deletion strains, locus YLL026W, active compounds read low 0.977 | S. cerevisiae deletion strains, locus YLL041C, strain sdh2, active compounds read low 0.982 | S. cerevisiae deletion strains, locus YLR027C, strain aat2, active compounds read low 0.977 | S. cerevisiae deletion strains, locus YLR039C, strain RIC1, active compounds read low 0.905 | S. cerevisiae deletion strains, locus YLR058C, strain SHM2, active compounds read low 0.988 | S. cerevisiae deletion strains, locus YLR102C, strain apc9, active compounds read low 0.973 | S. cerevisiae deletion strains, locus YLR113W, strain HOG1, active compounds read low 0.945 | S. cerevisiae deletion strains, locus YLR221C, strain rsa3, active compounds read low 0.983 | S. cerevisiae deletion strains, locus YLR258W, strain gsy2, active compounds read low 0.997 | S. cerevisiae deletion strains, locus YLR262C, strain YPT6 (second series), active compounds read low 0.944 | S. cerevisiae deletion strains, locus YLR262C, strain YPT6, active compounds read low 0.951 | S. cerevisiae deletion strains, locus YLR268W, strain sec22, active compounds read low 0.98 | S. cerevisiae deletion strains, locus YLR320W, strain mms22, active compounds read low 0.982 | S. cerevisiae deletion strains, locus YLR330W, strain CHS5, active compounds read low 0.975 | S. cerevisiae deletion strains, locus YLR342W, strain FKS1 (second series), active compounds read low 0.995 | S. cerevisiae deletion strains, locus YLR342W, strain FKS1, active compounds read low 0.983 | S. cerevisiae deletion strains, locus YLR357W, strain rsc2, active compounds read low 0.933 | S. cerevisiae deletion strains, locus YLR370C, strain arc18, active compounds read low 0.966 | S. cerevisiae deletion strains, locus YLR371W, strain rom2, active compounds read low 0.977 | S. cerevisiae deletion strains, locus YLR384C, strain iki3, active compounds read low 0.987 | S. cerevisiae deletion strains, locus YLR418C, strain cdc73, active compounds read low 0.978 | S. cerevisiae deletion strains, locus YML016C, strain PPZ1, active compounds read low 0.983 | S. cerevisiae deletion strains, locus YML032C, strain rad52, active compounds read low 0.982 | S. cerevisiae deletion strains, locus YML120C, strain ndi1, active compounds read low 0.992 | S. cerevisiae deletion strains, locus YML124C, strain tub3, active compounds read low 0.973 | S. cerevisiae deletion strains, locus YMR058W, strain fet3, active compounds read low 0.973 | S. cerevisiae deletion strains, locus YMR078C, strain ctf18, active compounds read low 0.98 | S. cerevisiae deletion strains, locus YMR125W, strain sto1, active compounds read low 0.99 | S. cerevisiae deletion strains, locus YMR129W, active compounds read low 0.977 | S. cerevisiae deletion strains, locus YMR205C, strain PFK2, active compounds read low 0.97 | S. cerevisiae deletion strains, locus YMR223W, strain ubp8, active compounds read low 0.986 | S. cerevisiae deletion strains, locus YMR231W, strain pep5, active compounds read low 0.99 | S. cerevisiae deletion strains, locus YMR263W, strain SAP30, active compounds read low 0.981 | S. cerevisiae deletion strains, locus YMR307W, strain GAS1, active compounds read low 1.07 | S. cerevisiae deletion strains, locus YNL067W, strain RPL9B, active compounds read low 0.988 | S. cerevisiae deletion strains, locus YNL071W, strain lat1, active compounds read low 0.993 | S. cerevisiae deletion strains, locus YNL128W, strain TEP1, active compounds read low 0.97 | S. cerevisiae deletion strains, locus YNL153C, strain GIM3, active compounds read low 0.986 | S. cerevisiae deletion strains, locus YNL183C, strain NPR1, active compounds read low 0.938 | S. cerevisiae deletion strains, locus YNL209W, strain ssb2, active compounds read low 0.989 | S. cerevisiae deletion strains, locus YNL233W, strain BNI4, active compounds read low 0.986 | S. cerevisiae deletion strains, locus YNL248C, strain rpa49, active compounds read low 0.993 | S. cerevisiae deletion strains, locus YNL250W, strain rad50, active compounds read low 0.952 | S. cerevisiae deletion strains, locus YNL271C, strain bni1, active compounds read low 0.976 | S. cerevisiae deletion strains, locus YNL298W, strain CLA4, active compounds read low 0.986 | S. cerevisiae deletion strains, locus YNL307C, strain MCK1, active compounds read low 0.981 | S. cerevisiae deletion strains, locus YNL322C, strain KRE1 (second series), active compounds read low 0.992 | S. cerevisiae deletion strains, locus YNL322C, strain KRE1, active compounds read low 0.978 | S. cerevisiae deletion strains, locus YNR049C, strain mso1, active compounds read low 0.971 | S. cerevisiae deletion strains, locus YNR052C, strain pop2, active compounds read low 1 | S. cerevisiae deletion strains, locus YOL006C, strain TOP1, active compounds read low 1.02 | S. cerevisiae deletion strains, locus YOL012C, strain htz1 0.94 | S. cerevisiae deletion strains, locus YOL147C, strain pex11, active compounds read low 0.969 | S. cerevisiae deletion strains, locus YOR001W, strain rrp6, active compounds read low 0.997 | S. cerevisiae deletion strains, locus YOR061W, strain CKA2, active compounds read low 0.98 | S. cerevisiae deletion strains, locus YOR069W, strain VPS5, active compounds read low 0.983 | S. cerevisiae deletion strains, locus YOR070C, strain gyp1, active compounds read low 0.985 | S. cerevisiae deletion strains, locus YOR080W, strain dia2, active compounds read low 0.974 | S. cerevisiae deletion strains, locus YOR083W, strain WHI5, active compounds read low 0.995 | S. cerevisiae deletion strains, locus YOR106W, strain vam3, active compounds read low 1.07 | S. cerevisiae deletion strains, locus YOR136W, strain idh2, active compounds read low 0.987 | S. cerevisiae deletion strains, locus YOR144C, strain elg1, active compounds read low 0.979 | S. cerevisiae deletion strains, locus YOR184W, strain ser1, active compounds read low 0.995 | S. cerevisiae deletion strains, locus YOR231W, strain MKK1, active compounds read low 0.981 | S. cerevisiae deletion strains, locus YOR265W, strain rbl2, active compounds read low 0.971 | S. cerevisiae deletion strains, locus YOR270C, strain vph1, active compounds read low 1.07 | S. cerevisiae deletion strains, locus YOR290C, strain snf2, active compounds read low 0.977 | S. cerevisiae deletion strains, locus YOR316C, strain cot1, active compounds read low 0.976 | S. cerevisiae deletion strains, locus YPL051W, strain arl3, active compounds read low 0.985 | S. cerevisiae deletion strains, locus YPL055C, strain LGE1, active compounds read low 1 | S. cerevisiae deletion strains, locus YPL078C, strain atp4, active compounds read low 0.984 | S. cerevisiae deletion strains, locus YPL106C, strain sse1, active compounds read low 0.941 | S. cerevisiae deletion strains, locus YPL240C, strain hsp82, active compounds read low 0.99 | S. cerevisiae deletion strains, locus YPL241C, strain CIN2, active compounds read low 0.988 | S. cerevisiae deletion strains, locus YPL256C, strain CLN2, active compounds read low 0.99 | S. cerevisiae deletion strains, locus YPR119W, strain clb2, active compounds read low 0.988 | S. cerevisiae deletion strains, locus YPR141C, strain kar3, active compounds read low 0.938 | S. cerevisiae deletion strains, locus YPR163C, strain tif3, active compounds read low 0.975 | S. cerevisiae deletion strains, locus YPR167C, strain met16, active compounds read low 0.97 | S. cerevisiae deletion strains, strain wtn01, active compounds read low 0.975 | S. cerevisiae strains, strain wild type, active compounds read low 0.983
